# Only some compounds are listed: those with a hit (about 2.4% of all), similar ones and a draw of the others.
# Pol iota inh = DNA polymerase iota (human) inhibition; AID 588590; Pol iota fluorescent replication assay, 10 min; Potency, µM (doses to about 115 µM), most hits filed as inhibitors; 1% of 390,000 active
#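 Pol iota at 10 nM preincubated 15 min with compounds at room temperature; reaction started with fluorescent substrate, 50 nM final. Fluorescence read kinetically at 0 and 10 min; buffer-only wells as negative control.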
# Pol kappa inh = inhibitors of human DNA polymerase kappa; Q9UBT6; purified Pol kappa, fluorescent DNA synthesis assay, 10 min; Potency, µM (highest dose often 107 µM), hits mostly inhibitors; 0.53% of 400,000 active; AID 588579
#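 Here, compound and 10 nM enzyme are combined for 15 min at room temperature; adding 50 nM substrate (final) starts DNA synthesis, tracked by fluorescence at 0 and 10 min against buffer-only wells.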
# POLB inh = inhibitors of human DNA polymerase beta | P06746 | Pol beta primer extension/strand displacement, fluorescence kinetic | Potency, µM (highest dose often 114 µM), most hits filed as inhibitors | 1.3% of 340,000 active | AID 485314
#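 Pol beta (10 nM) and compounds were preincubated 15 min at room temperature, then 50 nM substrate (final) started primer extension/strand displacement. Reads were taken at 0 and 10 min; concentration-response data were fitted to a four-parameter Hill equation.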
# POLH inh = blocks human DNA polymerase eta activity; recombinant Pol eta, fluorescent DNA replication assay; 1.2% of 390,000 active; Q9Y253; Potency, µM (top dose mostly 114 µM), hits mostly inhibitors
#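 Pol eta (10 nM) was preincubated with compounds for 15 min at room temperature, after which fluorescent replication substrate (50 nM final) was added to start the reaction. Fluorescence was read kinetically at 0 and 10 min.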
# TDP1 inh = TDP1 (human) enzyme inhibition. 0.28% of 350,000 active. recombinant TDP1, AlphaScreen DNA substrate cleavage. Potency, µM (top dose mostly 130 µM), actives largely listed as inhibitors; further: nearly all actives have a fitted effect of over 40% in size
#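 E. coli-derived human Tdp1, 1 nM final. Cpd preinc 15 min RT; substrate 15 nM final, 5 min RT; AS bead mix 10 ug/ml final, 10 min RT. Signal loss = tyrosine-FITC cleavage. No-enzyme wells = max signal.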
# A number is an active result; – = inactive; ? = inconclusive; · = no result given; [ ] = dose if it differs, or a comment. The call rests on the fitted dose curve; in most records, active means well fitted curve in the direction sought with a large enough effect; inconclusive means small, poorly fitted or top-dose-only effect, or another doubt; inactive means no such curve, though single readings can be large; an effect the other way counts as inactive or inconclusive.
SMILES,Pol iota inh,Pol kappa inh,POLB inh,POLH inh,TDP1 inh
CC(C)Oc1ccc(/C(O)=C2/C(=O)C(=O)N(Cc3cccnc3)C2c2ccco2)cc1 (stereo not drawn),?,–,31.6µM,–,–
Cc1ccccc1NC(=O)CSc1nnc(-c2ccco2)c(-c2ccco2)n1,10µM,31.6µM,14.1µM,50.1µM,–
O=C(CSc1nnc(-c2ccco2)c(-c2ccco2)n1)Nc1ccccc1,5µM,20µM,–,2.8µM,·
CCN(CC)CCC(c1ccc(N(C)C)cc1)c1c(OC)cc(OC)c2c1OC(=O)CC2c1ccc(OC)cc1 (stereo not drawn),–,–,·,·,–
Cc1cccn2c(=O)c3cc(C(=O)NCCc4ccc(S(N)(=O)=O)cc4)n(C)c3nc12,–,–,?,79.4µM,–
CCc1ccc(OCC(=O)Nc2ccc(-c3nc4ccccc4o3)c(O)c2)cc1,–,–,2.2µM,?,–
COc1ccc(/C=C/C(=O)O)cc1S(=O)(=O)N1CCC(C)CC1,–,–,–,79.4µM,·
O=C(O)COc1c(Cl)cc(/C=C2\NC(=O)NC2=O)cc1Br,–,–,–,–,–
COc1ccc(C2=CC3=C(Br)C(=O)C(C)(OC(=O)c4ccc(Cl)nc4)C(=O)C3=CO2)cc1 (stereo not drawn),10µM,?,50µM,22µM,–
O=C1/C(=N\S(=O)(=O)c2cccs2)C([n+]2ccccc2)=C([O-])c2ccccc21,–,–,?,31.6µM,·
Cc1ccc(/C=c2/sc3n(c2=O)CCCN=3)o1,–,–,?,–,–
Cc1ccc(N(Cc2cccs2)C(=O)c2ccccc2[N+](=O)[O-])cc1,–,–,–,–,–
CCc1ccccc1NC(=O)C1CCN(C2=NS(=O)(=O)C(c3ccc(C)c(C)c3)=C2C)CC1,–,–,12.6µM,·,–
COc1cccc(CNC(=O)Cn2nc(C)n3c(cc4cc(C)ccc43)c2=O)c1OC,–,–,–,–,–
O=c1cc(-c2ccccc2)oc2cc(O)ccc12,–,–,·,–,–
C(=C\c1ccnc2ccccc12)/c1ccc2ccccc2n1,–,–,·,·,·
Cc1ccc(-c2noc(-c3nnn(CC(=O)Nc4cc(C)cc(C)c4)c3N)n2)cc1,–,–,–,·,–
O=C(Nc1nc2nc(-c3ccccc3)cc(=O)n2[nH]1)c1ccc(Cl)cc1,–,–,22.4µM,–,–
O=C1N/C(=C/c2cccn2-c2ccccc2)C(=O)N1Cc1ccc(F)cc1,–,–,–,–,–
CCOC(=O)C1=C(C)NC(C)=C(C(=O)OCC)C1c1cn(-c2ccccc2)nc1-c1ccco1,–,–,–,–,–
Nc1nc(N)nc(-c2cc(Cl)ccc2Cl)n1,79.4µM,–,·,–,–
Cc1ccc(NS(=O)(=O)c2ccc(Cl)cc2)cc1C,·,·,·,·,–
COc1ccc2c(c1)c1c(c(=O)n(-c3ccc(C)cc3)c(=O)n1CC(=O)N1CCCC1)n2C,–,–,?,–,–
CC(C)c1ccc(Cn2cnc3c(cnn3C(C)(C)C)c2=O)cc1,–,–,·,·,·
Cc1ccc2ccccc2[n+]1CCCCI,–,?,·,·,·
SMILES,Pol iota inh,Pol kappa inh,POLB inh,POLH inh,TDP1 inh
C#CCNC(=O)C1=C[C@@H](c2ccccc2)C[C@@H](OCc2ccc(CO)cc2)O1,–,–,–,–,–
NC(N)=NCCC[C@H](NC(=O)c1ccccc1)C(=O)Nc1ccc([N+](=O)[O-])cc1,·,–,·,·,–
COc1cccc(C2c3[nH]c4ccccc4c3C[C@H]3C(=O)N(C4CC4)CC(=O)N23)c1 (stereo partly drawn),31.6µM,–,–,?,·
COCC(=O)Nc1cc(Sc2ccccc2)ccc1N=C(NC(=O)OC)NC(=O)OC,·,–[19.4 µM],·,·,·
O=c1c2cc(N3CCOCC3)ccc2[nH]c(=S)n1Cc1ccc(Cl)cc1,–,–,–,–,–
Cc1ccc(C(=O)OC2=C(C(=O)c3ccccc3)N(C)S(=O)(=O)c3ccccc32)cc1,89.1µM,–,?,–,–
COc1ccc2nc(NC(=O)c3nc(S(=O)(=O)Cc4ccc(C)cc4)ncc3Cl)sc2c1,89.1µM,?,?,?,–
O=S(=O)(c1ccc2c(c1)CCCC2)N1CCN(c2nc(-c3cccs3)nc3ccccc23)CC1,–,–,·,·,–
O=C(C[n+]1cccc2cccc(O)c21)c1ccccc1,–,–,·,·,·
Cc1ccc(C(=O)n2nc(-c3ccco3)nc2N)cc1,–,–,–,–,–
CCOC(=O)c1c(-c2ccc(C)cc2)csc1NC(=O)/C(C#N)=C/c1ccc(O)c(OC)c1,?,–,–,28µM,–
CCN1CCN(Cc2c(O)ccc3c2O/C(=C\C=C\c2ccccc2OC)C3=O)CC1,–,–,–,–,–
O=C(Nc1nnc(C23CC4CC(CC(C4)C2)C3)s1)c1ccc(N2C(=O)CCC2=O)cc1,?,–,10µM,?,45µM
Cc1c(NC(=O)C2CCN(S(=O)(=O)c3ccccc3)CC2)c(=O)n(-c2ccccc2)n1C,–,–,–,–,–
S=c1[nH]nc(-c2cc(-c3ccccc3)n[nH]2)n1/N=C/c1ccc(Cl)c(Cl)c1,?,?,22.4µM,?,79.4µM
COc1ccc(C(=O)COC(=O)c2ccccc2O)c(OC)c1,28.2µM,?,·,25.1µM,–
COC(=O)c1c(NC(=O)c2nc3ccccc3s2)sc2c1CCN(C(C)=O)C2,–,–,–,–,–
Cc1cc(N)c2cc(NC(=O)Nc3ccc4nc(C)cc(N)c4c3)ccc2n1,·,6.31µM,·,·,·
CCOC(=O)c1ccc(NC(=O)C2CCCN(c3ncnc4onc(-c5ccc(F)cc5)c34)C2)cc1 (stereo not drawn),–,–,–,–,–
CCc1ccc(NC(=O)c2ccc(F)c(S(=O)(=O)N(C)C3CCCCC3)c2)cc1,–,–,–,–,–
COc1ccc(/C=N/NC(=O)c2ccc(NC(C)=O)cc2)cc1COc1ccc(F)cc1F,35.5µM,–,35.5µM,?,·
COc1cccc(/C=N/NC(=O)c2ccc(-c3ccccc3)cc2)c1O,–,–,–,?,–
O=C(O)CN1C(=O)/C(=C\c2cc(Br)ccc2OCc2ccccc2Cl)SC1=S,?,–,31.6µM,39.8µM,·
O=C(CSc1oc(-c2ccco2)nc1S(=O)(=O)c1ccc(Cl)cc1)NCC1CCCO1 (stereo not drawn),?,–,–,79.4µM,–
COC(=O)c1ccc(COc2ccc3c(C)c(C)c(=O)oc3c2)o1,?,–,56.2µM,–,–
C=C1C[C@@]23CC[C@H]4[C@@](C)(CCC[C@@]4(C)C(=O)O)[C@@H]2CC[C@]1(O)C3,·,–,·,·,·
Nc1ccc(O)c([N+](=O)[O-])c1,79µM,–,·,–,–
COc1cccc(=O)c2c(C)n(-c3ccc(C(=O)O)cc3)c(C)c12,15.8µM,50.1µM,15.8µM,12.6µM,?

# Source: PubChem BioAssay
